Results filed as inconclusive are left out. The list shows a part of the results. Active and inactive are the calls of the source. Unless noted, calls come from the whole dose curve; as a rule, active = well fitted curve in the direction sought with a large enough effect; inconclusive = small, poorly fitted or top-dose-only effect, or another doubt; inactive = no such curve, though single readings can be large; an effect the other way counts as inactive or inconclusive.
Legend:
[1] = target: Tumor susceptibility gene 101 protein (Homo sapiens) (UniProt Q99816); experiment: qHTS Assay for Iinhibitors of HIV-1 Budding by Blocking the Interaction of PTAP/TSG101: Hit Validation (AID 651600); note: % is set by controls: 0 for no effect and ±100 for the full control effect; nearly all actives have a fitted effect of over 70% in size
In short: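 FITC-PTAP peptide (50 nM final) binding to Tsg101 binding domain (10 uM final) was measured by polarization after 20 min at r.t. with compounds, in 10 mM HEPES pH 7.5 buffer with 0.15 M NaCl and 0.01% Tween 20.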

[2] = target: Rap guanine nucleotide exchange factor 3 (Homo sapiens) (UniProt O95398); experiment: Confirmatory qHTS for antagonist of cAMP-regulated guanine nucleotide exchange factor 3 (EPAC1) (AID 1645880); conditions: EPAC1 Rap1B-BODIPY-GDP exchange, fluorescence; activity, negative = inhibition: at 115 µM (top of the series); note: nearly all actives have a fitted effect of over 55% in size; note: potency is the fitted concentration of half-maximal effect;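 for activity, negative = inhibition: plate controls were DMSO only for no effect and full effect of the ATA control for full effect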
In short: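 Nucleotide exchange uses 100 nM EPAC1, 250 nM RAP1B-BODIPY-GDP and 50 uM GDP, with compounds in a concentration-titration series. After 5 min at room temperature, fluorescence (480 nm ex/540 nm em) is read every 5 min for 30 min. Data are normalized to control ATA and DMSO.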

[3] = target: Rap guanine nucleotide exchange factor 4 (Homo sapiens) (UniProt Q8WZA2); experiment: Confirmatory qHTS for antagonist of cAMP-regulated guanine nucleotide exchange factor 4 (EPAC2) (AID 1645885); note: nearly all actives have a fitted effect of over 25% in size; note: potency is the fitted concentration of half-maximal effect
[4] = target: Rap guanine nucleotide exchange factor 3 (Homo sapiens) (UniProt O95398); experiment: Counterscreen qHTS for antagonist of cAMP-regulated guanine nucleotide exchange factor 3 (EPAC1) (AID 1645888);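 note: fluorescence loss as bound BODIPY-GDP is released from Rap1B; % of control where 0% means no effect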
In short: (§1)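 Rap1B-BODIPY-GDP 250 nM + GDP 50 uM; cpds 7-pt, final 9.74 nM–152 uM (activator mode) or from 7.32 nM upwards (inhibitor mode); RT; FI 480/540 nm at 5 and 30 min, then ± cAMP, reread.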

[5] = target: Cytochrome P450 1A2 (Homo sapiens) (UniProt P05177); experiment: p450-cyp1a2 (AID 410; calls by dose curve; note: potency is the fitted concentration of half-maximal effect)
In short: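 Luminescent readout of luciferin formed from Luciferin-ME by human CYP1A2; data normalized against complete inhibition by 57 uM furafylline. Enzyme 20nM, substrate 100uM at Km, 100mM KPO4 buffer, 60 min reaction at room temperature.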

[6] = NFAT Signaling Pathway (AID 444; active = well fitted curve in either direction with a large enough effect, not every such curve was filed as active;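 note: carbachol stimulus at about its EC50 of 1 µM final; % is set by controls: 0 for no effect and ±100 for the full control effect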); conditions: Jurkat NFAT-bla M1, carbachol, beta-lactamase ratio, 5 h; at 7.69 µM (top of the series) unless noted
In short: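 Read-out: CCF4 FRET ratio (460 nm/530 nm) after 1 h RT dye loading, used for %activity and AC50 from titration series. Cells: Jurkat NFAT-β-lactamase/M1 line, treated with compound plus 1 uM carbachol for 5 h, 37 °C.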

[7] = Stat Signaling Pathway (AID 446; active = well fitted curve in either direction with a large enough effect, not every such curve was filed as active;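 note: ME-180 cervical cancer cells given 40 pM IL-6 alongside compound; SIE-controlled beta-lactamase reporter measured as 460/530 nm FRET emission ratio; % is set by controls: 0 for no effect and ±100 for the full control effect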)
In short: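 Screening format detects activators and inhibitors alike: ME-180 SIE-bla cells stimulated at 40 pM IL-6 for 5 hrs with compound, then dual-emission beta-lactamase read at 405 nm excitation.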

[8] = target: Glucocorticoid receptor (Homo sapiens) (UniProt P04150); experiment: GR-GFP Redistribution (AID 450;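 active = compounds whose dose series gives a full or clear partial fitted curve of increased nuclear translocation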; note: potency is the fitted concentration of half-maximal effect); conditions: U2OS GR-GFP nuclear translocation, laser cytometry, 2 h
[9] = target: Mitogen-activated protein kinase 10 (Mus musculus) (UniProt Q61831); experiment: JNK3 AlphaScreen Assay (AID 530; active = well fitted curve in either direction with a large enough effect, not every such curve was filed as active;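 note: kinase came from lysate of stimulated human HepG2 cells; signal reports phosphorylation of biotinylated GST-cJun 1-79 at Ser73 with 10 µM ATP; % is set by controls: 0 for no effect and ±100 for the full control effect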)
In short: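 Compound titrations were preincubated 15 minutes at room temperature with substrate, antibody and pre-activated JNK3-containing HepG2 lysate. Reactions were started with 10 uM ATP and stopped with EDTA-containing bead buffer for AlphaScreen detection.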

[10] = target: 3',5'-cyclic-AMP phosphodiesterase 4B (Homo sapiens) (UniProt Q07343); experiment: qHTS Assay for Inhibitors of PDE-IV (AID 607; active = well fitted activation curve with a large enough effect in the main read-out, with a control signal flat, not every such curve was filed as active; note: % of control where 0% means no effect)
In short: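 The readout is membrane depolarisation from a cAMP-sensing CNG channel, detected with a potential dye at ex 535/em 590. Cells were HEK293-derived (endogenous PDE-IV) at 1000 cells/well, titrated up to 22.9 uM final.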

[11] = target: Cytochrome P450 2C9 (Homo sapiens) (UniProt P11712); experiment: qHTS Assay for Inhibitors and Substrates of Cytochrome P450 2C9 (AID 883); note: % is set by controls: 0 for no effect and ±100 for the full control effect; nearly all actives have a fitted effect of over 60% in size
In short: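 Luminescent read-out of deoxyluciferin hydroxylation, normalized to 57uM sulphaphenazole (AC100). Reaction: 10nM enzyme, 100uM Luciferin-H (equal to KM), 25mM KPO4, 10 min compound preincubation, then 60 min with NADPH regeneration, both at 37C.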

[12] = target: Cytochrome P450 3A4 (Homo sapiens) (UniProt P08684); experiment: qHTS Assay for Inhibitors and Substrates of Cytochrome P450 3A4 (AID 884); note: potency is the fitted concentration of half-maximal effect; nearly all actives have a fitted effect of over 50% in size
In short: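 20 nM human CYP3A4 with 25 uM Luciferin-PPXE (at KM) in 200 mM KPO4, preincubated 10 min with compound; NADPH regeneration started a 60 min RT reaction. Luciferin detected by luminescence, normalized to 57 uM ketoconazole as full inhibition.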

[13] = target: Cytochrome P450 3A4 (Homo sapiens) (UniProt P08684); experiment: qHTS Assay for Activators of Cytochrome P450 3A4 (AID 885); note: nearly all actives have a fitted effect of over 65% in size
In short: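 Steps: enzyme/substrate mix dispensed; compound added, 10 min RT; NADPH regeneration solution added, 60 min RT; luciferin detection buffer stops reaction; 20 min later luminescence measured.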

[14] = target: Bifunctional 3'-5' exonuclease/ATP-dependent helicase WRN (Homo sapiens) (UniProt Q14191); experiment: qHTS for Inhibitors of WRN Helicase: Confirmatory Assay for Cherry-picked Compounds. (AID 720497); conditions: WRN helicase DNA unwinding, fluorescence kinetic; note: potency is the fitted concentration of half-maximal effect; nearly all actives have a fitted effect of over 65% in size
In short: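 Kinetic fluorescence helicase read-out (525 nm excitation, 598 nm emission) on a forked duplex substrate at 100 nM with 2 mM ATP. Enzyme: 20 nM WRN, exposed to compound for 15 min at room temperature. Responses normalized to buffer-only and positive-control wells.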

[15] = qHTS for Inhibitors of WRN Helicase: Thiazole Orange DNA Binding Counterscreen (AID 720499);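 note: drop in dye fluorescence marks compound binding to DNA; % is set by controls: 0 for no effect and ±100 for the full control effect; nearly all actives have a fitted effect of over 60% in size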
In short: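 Readout: ThO fluorescence, ex 480 nm/em 530 nm. Mix: 50 nM unlabeled DNA, 100 nM ThO. Compounds pintooled in, 15 min RT before reading.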

[16] = target: RecQ-like DNA helicase BLM (Homo sapiens) (UniProt P54132); experiment: qHTS for Inhibitors of WRN Helicase: BLM Helicase Counterscreen for WRN Inhibitors (AID 720503); conditions: Recombinant BLM helicase DNA unwinding, red fluorescence; note: potency is the fitted concentration of half-maximal effect; nearly all actives have a fitted effect of over 60% in size
In short: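 1 nM BLM, Tris pH 8.0/NaCl/MgCl2/DTT/Tween-20; cpd preinc 15 min RT; start w/ 100 nM DNA + 2 mM ATP final; fluorescence (ex 525/em 598) two reads 15 min apart; normalized to enzyme-free and DMSO controls.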

[17] = target: Lysosomal acid glucosylceramidase (Homo sapiens) (UniProt P04062); experiment: Glucocerebrosidase-p2 (AID 348; in the data active = potency below about 10 µM; note: potency is the fitted concentration of half-maximal effect); conditions: purified GBA, blue fluorogenic substrate, 40 min
In short: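 Compounds titrated from 0.6 nM upwards against 0.2 nM enzyme in pH 5.9 citric acid/KH2PO4, taurocholate, tween-20; blue fluorogenic substrate 80 uM, 40 min room temperature, stopped and read Ex 365/Em 440 for AC50.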

[18] = AP1 Signaling Pathway (AID 357; active = well fitted curve in either direction with a large enough effect, not every such curve was filed as active;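 note: ME-180 reporter cells stimulated with EGF at its EC50 level; % is set by controls: 0 for no effect and ±100 for the full control effect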); conditions: ME-180 (cervical carcinoma) AP-1-bla reporter, EGF-induced, beta-lactamase ratio, 5 h; at 7.69 µM (top of the series) unless noted
In short: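 A ratiometric CCF4 readout (405 nm excitation; 460 and 530 nm emission) quantified AP-1-driven beta-lactamase in ME-180 cells after 5 h with compound and EC50 EGF; AC50 values were derived for activators and inhibitors.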

[19] = target: Glucocorticoid receptor (Homo sapiens) (UniProt P04150); experiment: GR-EFC Redistribution (AID 451; calls by dose curve; note: potency is the fitted concentration of half-maximal effect); conditions: CHO-K1 GR-EFC translocation, beta-gal luminescence, 2 h
In short: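 Translocation of GR-ED fusion to nuclear EA restores b-gal, read by luminescence after 1 h room-temperature detection. Engineered CHO-K1 biosensor cells, 1,000/well, exposed 2 h at 37 C to titrations up to 46 uM final.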

[20] = target: Rap guanine nucleotide exchange factor 3 (Homo sapiens) (UniProt O95398); experiment: Counterscreen qHTS for agonist of cAMP-regulated guanine nucleotide exchange factor 3 (EPAC1) (AID 1645889); note: potency is the fitted concentration of half-maximal effect; nearly all actives have a fitted effect of over 40% in size
In short: as §1

[21] = NCATS anti-infectives library activity on HEK293 viability as a counter-qHTS vs the C. elegans viability qHTS (AID 1745854)
In short: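 Compounds were acoustically plated (several concentrations, 1:5, final up to 41.7 uM), then 1500 HEK293 cells added per well and incubated 24 hr at 37C, 5% CO2. CellTiter-Glo was added and luminescence read after 10 min.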

[22] = target: Flap endonuclease 1 (Homo sapiens) (UniProt P39748); experiment: qHTS Assay for the Inhibitors of FEN1: Confirmatory Assay for Cherry-picked Compounds (AID 720498); conditions: FEN1 flap cleavage, TAMRA/BHQ2 fluorogenic DNA substrate; note: potency is the fitted concentration of half-maximal effect; nearly all actives have a fitted effect of over 60% in size
In short: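 FEN1 at 10 nM was preincubated with compound for 15 min at room temperature, then 50 nM (final) double-flap DNA substrate was added. TAMRA fluorescence released from the BHQ-2-quenched flap was read at 0 and 15 min (ex 525/em 598 nm).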

[23] = target: DNA polymerase kappa (Homo sapiens) (UniProt Q9UBT6); experiment: qHTS for Inhibitors of Polymerase Kappa: Confirmatory Assay for Cherry-picked Compounds (AID 720501); conditions: purified Pol-kappa, fluorescent strand-displacement substrate; note: potency is the fitted concentration of half-maximal effect
In short: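 Strand-displacement fluorescence read-out: TAMRA reporter released from a BHQ-2-quenched template, measured at 525/598 nm over a 10 min kinetic window. Substrate was 50 nM final; enzyme was 10 nM Pol-kappa, preincubated 15 min at room temperature with compound.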

[24] = target: Rap guanine nucleotide exchange factor 3 (Homo sapiens) (UniProt O95398); experiment: Confirmatory qHTS for agonist of cAMP-regulated guanine nucleotide exchange factor 3 (EPAC1) (AID 1645881);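 note: EPAC1 catalysed release of BODIPY-GDP from Rap1B seen as fluorescence loss; 100% = effect of cAMP agonist control; nearly all actives have a fitted effect of over 75% in size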
[25] = target: Rap guanine nucleotide exchange factor 4 (Homo sapiens) (UniProt Q8WZA2); experiment: Confirmatory qHTS for agonist of cAMP-regulated guanine nucleotide exchange factor 4 (EPAC2) (AID 1645884);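 note: nucleotide exchange releases bodipy-GDP from Rap1 and this lowers its fluorescence; % is set by controls: 0 for no effect and ±100 for the full control effect; nearly all actives have a fitted effect of over 65% in size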

Chain of 3',5'-cyclic-AMP phosphodiesterase 4B (Homo sapiens) (Q07343 whole entry, looked up): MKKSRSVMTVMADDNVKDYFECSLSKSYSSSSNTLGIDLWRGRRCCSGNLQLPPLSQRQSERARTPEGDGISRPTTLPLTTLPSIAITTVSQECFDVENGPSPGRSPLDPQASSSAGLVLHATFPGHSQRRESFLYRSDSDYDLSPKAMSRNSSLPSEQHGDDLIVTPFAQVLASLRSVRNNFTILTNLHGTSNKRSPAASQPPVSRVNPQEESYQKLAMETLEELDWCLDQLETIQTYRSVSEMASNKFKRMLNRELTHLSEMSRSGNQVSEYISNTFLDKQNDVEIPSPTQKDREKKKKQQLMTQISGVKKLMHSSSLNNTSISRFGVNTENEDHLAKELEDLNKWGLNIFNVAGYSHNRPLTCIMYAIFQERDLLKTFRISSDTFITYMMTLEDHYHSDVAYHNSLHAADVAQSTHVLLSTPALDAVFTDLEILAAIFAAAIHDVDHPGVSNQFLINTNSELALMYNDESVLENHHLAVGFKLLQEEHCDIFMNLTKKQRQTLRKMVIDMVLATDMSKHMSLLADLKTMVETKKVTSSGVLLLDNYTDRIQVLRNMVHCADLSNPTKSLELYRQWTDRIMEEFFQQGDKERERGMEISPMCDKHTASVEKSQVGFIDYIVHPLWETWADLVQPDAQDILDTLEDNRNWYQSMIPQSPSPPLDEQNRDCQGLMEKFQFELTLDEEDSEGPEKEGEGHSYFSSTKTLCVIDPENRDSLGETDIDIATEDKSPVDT
Chain of Rap guanine nucleotide exchange factor 4 (Homo sapiens) (Q8WZA2 whole entry, looked up): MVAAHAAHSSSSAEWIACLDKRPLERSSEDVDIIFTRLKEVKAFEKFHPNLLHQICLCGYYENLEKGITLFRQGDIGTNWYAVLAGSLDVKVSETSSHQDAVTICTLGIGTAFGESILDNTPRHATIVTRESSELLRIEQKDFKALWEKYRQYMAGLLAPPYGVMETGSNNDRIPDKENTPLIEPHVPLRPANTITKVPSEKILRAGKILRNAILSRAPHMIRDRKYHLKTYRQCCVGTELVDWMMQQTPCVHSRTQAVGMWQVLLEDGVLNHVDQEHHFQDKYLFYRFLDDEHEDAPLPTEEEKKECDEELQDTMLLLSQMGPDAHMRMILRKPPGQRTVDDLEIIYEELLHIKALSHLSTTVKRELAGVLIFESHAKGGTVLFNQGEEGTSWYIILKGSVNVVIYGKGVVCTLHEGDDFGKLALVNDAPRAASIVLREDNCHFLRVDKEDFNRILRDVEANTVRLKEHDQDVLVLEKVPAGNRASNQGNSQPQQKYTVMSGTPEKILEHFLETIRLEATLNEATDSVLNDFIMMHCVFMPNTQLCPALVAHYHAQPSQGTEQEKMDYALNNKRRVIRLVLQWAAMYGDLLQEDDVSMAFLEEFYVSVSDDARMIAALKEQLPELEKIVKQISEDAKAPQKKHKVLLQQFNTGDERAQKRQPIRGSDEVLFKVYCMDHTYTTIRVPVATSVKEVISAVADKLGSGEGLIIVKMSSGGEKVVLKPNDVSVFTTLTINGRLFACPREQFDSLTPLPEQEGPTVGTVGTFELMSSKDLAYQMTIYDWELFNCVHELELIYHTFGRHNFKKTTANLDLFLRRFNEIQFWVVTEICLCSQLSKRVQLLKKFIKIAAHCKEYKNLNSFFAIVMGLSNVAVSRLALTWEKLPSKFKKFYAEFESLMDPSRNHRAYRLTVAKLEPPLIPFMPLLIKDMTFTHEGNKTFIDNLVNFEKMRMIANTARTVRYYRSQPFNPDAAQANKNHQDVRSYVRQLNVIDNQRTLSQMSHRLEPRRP
Chain of Rap guanine nucleotide exchange factor 3 (Homo sapiens) (O95398 whole entry, looked up): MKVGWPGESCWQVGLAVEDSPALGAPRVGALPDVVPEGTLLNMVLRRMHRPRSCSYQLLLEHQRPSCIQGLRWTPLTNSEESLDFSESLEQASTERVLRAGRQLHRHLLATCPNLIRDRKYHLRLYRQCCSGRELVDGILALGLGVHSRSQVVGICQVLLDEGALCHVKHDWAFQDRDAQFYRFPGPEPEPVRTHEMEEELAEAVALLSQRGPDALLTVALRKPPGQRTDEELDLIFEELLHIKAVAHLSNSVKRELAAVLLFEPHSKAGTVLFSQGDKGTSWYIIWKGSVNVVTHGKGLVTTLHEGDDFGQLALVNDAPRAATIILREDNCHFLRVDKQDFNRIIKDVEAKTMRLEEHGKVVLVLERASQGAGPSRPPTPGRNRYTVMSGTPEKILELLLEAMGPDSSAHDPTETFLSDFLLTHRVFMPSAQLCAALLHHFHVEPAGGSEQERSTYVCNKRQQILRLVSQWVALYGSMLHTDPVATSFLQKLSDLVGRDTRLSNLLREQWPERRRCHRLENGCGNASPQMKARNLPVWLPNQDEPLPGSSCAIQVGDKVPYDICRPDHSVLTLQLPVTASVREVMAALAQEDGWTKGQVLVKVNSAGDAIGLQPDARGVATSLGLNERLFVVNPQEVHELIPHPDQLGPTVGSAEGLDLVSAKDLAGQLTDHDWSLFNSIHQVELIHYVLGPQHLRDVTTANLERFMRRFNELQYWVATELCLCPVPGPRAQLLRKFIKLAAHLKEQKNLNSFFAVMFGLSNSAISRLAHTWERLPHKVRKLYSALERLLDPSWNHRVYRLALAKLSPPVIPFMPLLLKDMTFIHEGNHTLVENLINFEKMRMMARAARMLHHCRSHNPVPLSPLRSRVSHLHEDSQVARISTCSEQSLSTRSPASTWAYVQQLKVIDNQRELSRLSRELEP
Chain of Cytochrome P450 3A4 (Homo sapiens) (P08684 whole entry, looked up): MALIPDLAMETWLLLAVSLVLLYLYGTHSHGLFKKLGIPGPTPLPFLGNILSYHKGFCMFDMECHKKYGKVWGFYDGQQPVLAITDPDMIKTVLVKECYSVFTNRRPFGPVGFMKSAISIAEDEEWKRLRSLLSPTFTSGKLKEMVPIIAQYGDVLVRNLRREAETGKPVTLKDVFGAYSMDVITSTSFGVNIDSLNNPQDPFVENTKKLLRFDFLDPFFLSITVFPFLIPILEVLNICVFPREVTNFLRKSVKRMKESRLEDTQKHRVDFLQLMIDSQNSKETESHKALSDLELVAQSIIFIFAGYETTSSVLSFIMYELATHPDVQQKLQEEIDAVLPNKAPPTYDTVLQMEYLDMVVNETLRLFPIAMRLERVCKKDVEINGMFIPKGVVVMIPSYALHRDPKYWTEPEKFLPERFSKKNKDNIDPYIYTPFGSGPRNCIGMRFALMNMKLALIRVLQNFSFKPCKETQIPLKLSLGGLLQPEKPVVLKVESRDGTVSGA
Chain of Glucocorticoid receptor (Homo sapiens) (P04150 whole entry, looked up, the tested form may be a part): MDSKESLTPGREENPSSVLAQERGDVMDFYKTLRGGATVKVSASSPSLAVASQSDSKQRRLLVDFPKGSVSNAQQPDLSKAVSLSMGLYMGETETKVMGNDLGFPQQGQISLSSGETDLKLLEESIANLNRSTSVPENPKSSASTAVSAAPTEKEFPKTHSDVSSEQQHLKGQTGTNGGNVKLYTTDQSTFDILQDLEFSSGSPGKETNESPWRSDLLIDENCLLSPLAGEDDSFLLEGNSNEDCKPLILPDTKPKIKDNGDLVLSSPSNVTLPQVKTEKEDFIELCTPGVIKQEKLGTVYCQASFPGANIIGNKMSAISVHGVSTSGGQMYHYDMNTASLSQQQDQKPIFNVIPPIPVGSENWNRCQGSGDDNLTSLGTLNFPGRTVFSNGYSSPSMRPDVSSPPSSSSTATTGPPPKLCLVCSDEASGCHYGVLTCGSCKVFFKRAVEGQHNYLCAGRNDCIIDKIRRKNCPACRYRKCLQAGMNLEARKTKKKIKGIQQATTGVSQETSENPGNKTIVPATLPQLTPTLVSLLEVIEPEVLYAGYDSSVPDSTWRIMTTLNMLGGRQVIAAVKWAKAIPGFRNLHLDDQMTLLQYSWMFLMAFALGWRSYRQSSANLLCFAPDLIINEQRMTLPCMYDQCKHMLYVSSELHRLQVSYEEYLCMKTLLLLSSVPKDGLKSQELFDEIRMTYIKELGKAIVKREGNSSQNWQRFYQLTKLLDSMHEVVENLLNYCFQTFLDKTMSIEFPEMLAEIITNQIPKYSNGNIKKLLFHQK
Chain of Lysosomal acid glucosylceramidase (Homo sapiens) (P04062 whole entry, looked up): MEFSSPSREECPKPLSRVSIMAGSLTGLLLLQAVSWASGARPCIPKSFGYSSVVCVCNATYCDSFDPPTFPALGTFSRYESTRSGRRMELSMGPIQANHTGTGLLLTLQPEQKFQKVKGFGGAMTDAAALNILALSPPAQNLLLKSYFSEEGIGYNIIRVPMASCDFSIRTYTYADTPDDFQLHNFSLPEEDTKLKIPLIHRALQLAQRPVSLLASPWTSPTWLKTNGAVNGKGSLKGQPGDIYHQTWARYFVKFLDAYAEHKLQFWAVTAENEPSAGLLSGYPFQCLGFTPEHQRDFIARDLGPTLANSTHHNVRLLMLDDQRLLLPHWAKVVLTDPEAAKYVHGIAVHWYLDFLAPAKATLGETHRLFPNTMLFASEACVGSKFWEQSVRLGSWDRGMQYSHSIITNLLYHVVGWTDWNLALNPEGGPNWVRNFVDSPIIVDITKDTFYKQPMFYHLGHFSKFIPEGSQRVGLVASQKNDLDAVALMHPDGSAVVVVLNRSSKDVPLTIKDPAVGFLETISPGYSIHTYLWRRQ
Chain of Flap endonuclease 1 (Homo sapiens) (P39748 whole entry, looked up): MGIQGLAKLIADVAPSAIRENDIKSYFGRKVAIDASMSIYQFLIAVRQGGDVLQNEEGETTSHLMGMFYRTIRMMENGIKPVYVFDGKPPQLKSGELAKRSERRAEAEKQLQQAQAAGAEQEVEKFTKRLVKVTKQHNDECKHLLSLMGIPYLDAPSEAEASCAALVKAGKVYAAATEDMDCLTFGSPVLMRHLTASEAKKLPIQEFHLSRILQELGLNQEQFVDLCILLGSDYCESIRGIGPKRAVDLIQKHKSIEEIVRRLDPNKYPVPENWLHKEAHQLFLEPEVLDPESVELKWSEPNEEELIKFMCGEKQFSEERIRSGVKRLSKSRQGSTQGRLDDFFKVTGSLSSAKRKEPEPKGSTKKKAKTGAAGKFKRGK

COc1cccc(/C(O)=C/c2nc3ccc(C(=O)NCCc4ccc(Cl)cc4)cc3[nH]c2=O)c1
inactive: Potency [1] | Potency [2] | Potency [3] | Potency [4]

c1ccc(Oc2nc(-c3cccnc3)nc3ccccc23)cc1
inactive: Potency [2] | Potency [4]

COc1cccc(Nc2ncc3nc(-c4ccc(F)cc4)c(=O)n(CCC#N)c3n2)c1
inactive: activity change, negative = inhibition [6] -6.29% | outcome [7] | Potency [8] > 9.22 µM | Potency [9] | Potency [10] | Potency [11] | outcome [13] | Potency [2] | Potency [3]
active: Potency [5] 3.98 µM | Potency [12] 3.16 µM

COc1cccc(/C=N/NC(=O)c2[nH]nc3c2CCc2ccccc2-3)c1O
active: Potency [14] 21.5 µM | Potency [16] 6.81 µM | Potency [2] 33.8 µM
inactive: outcome [15] | Potency [3] | Potency [4]

CC(=O)N1CCC2(CCCN(c3ccc(-c4ccccc4)cc3)C2)CC1
inactive: Potency [17] > 11.4 µM | activity change, negative = inhibition [18] -10.1% | activity change, negative = inhibition [6] -24.3% | outcome [7] | Potency [19] > 46 µM | Potency [9] | Potency [10] | Potency [2] | Potency [3]

Cc1ccc(CNC(=O)c2cccc3c2C(=O)c2ccc(N4CCC(C)CC4)cc2S3(=O)=O)cc1
inactive: Potency [2] | Potency [3]
active: Potency [20] 11.2 µM

COc1cccc(Nc2nnc(-c3cc4ccc(O)cc4oc3=O)s2)c1
inactive: Potency [2] | Potency [4] | Potency [21]

Cn1ccc(=Nc2ccc(NC(=O)c3ccc(N=c4ccn(C)c5ccc([N+](=O)[O-])cc45)cc3)cc2)cc1
inactive: Potency [4]
active: Potency [22] 9.53 µM | Potency [23] 4.23 µM | Potency [2] 42.6 µM | Potency [3] 16.9 µM

COc1cccc(Nc2ncc3nc(-c4cc(F)cc(F)c4)c(=O)n(CCC#N)c3n2)c1
inactive: Potency [17] > 11.4 µM | outcome [7] | Potency [8] > 9.22 µM | Potency [10] | outcome [13] | Potency [2] | Potency [3]

O=[N+]([O-])/C=C/c1cn(Cc2ccc(Cl)cc2)c2ccccc12
inactive: Potency [2] | Potency [4]

O=C(CSc1nnc(SCc2ccc(Cl)cc2)s1)N/N=C/c1ccc(C(=O)O)cc1
inactive: Potency [24] | Potency [25]

NS(=O)(=O)c1ccc2c(c1)C1C=CCC1C(C1CC=CCC1)N2 (stereo not given)
inactive: Potency [24] | activation [25] 6.51% [at 17.1 µM, percent relative to cAMP agonist control] | Potency [3]

O=S(=O)(Nc1ccc(Cl)cc1NS(=O)(=O)c1ccccc1)c1ccccc1
inactive: Potency [24] | activation [25] 1.88% [at 17.1 µM, percent relative to cAMP agonist control] | Potency [3]
